Data taken from PubChem BioAssay (EPA / NIEHS).
The source made the active and inactive calls. How the source made its calls: active means hit-call score of the fitted dose curve at least 0.9, where 1 is the maximum; inactive means score below 0.9.

Read-out: Glutamate-cysteine ligase catalytic (GCLC), GCLC (gene 2729)
Assay: LTEA_HepaRG_GCLC: Life Technologies and Expression Analysis (LTEA) Assay for Glutamate-cysteine ligase catalytic (GCLC) using HepaRG (AID 2283498)
Conditions: mRNA level, 48 h; actives raise or lower the signal
Experimental: LTEA_HepaRG is a cell based, multiplexed-readout assay that uses HepaRG, a human liver cell line, with measurements taken at 48 hours after chemical dosing on a 96-well plate.LTEA_HepaRG_GCLC is one of 102 assay component(s) measured in the LTEA HepaRG cell culture assay. It is a marker of Oxidative Stress.Data from the assay component LTEA_HepaRG_GCLC was analyzed into 1 endpoint. This assay endpoint, LTEA_HepaRG_GCLC, was analyzed with bidirectional fitting relative to DMSO as the negative control and baseline of activity. Using a type of inducible reporter, measures of mRNA induction for gain or loss-of-signal activity can be used to understand regulation of transcription factor activity. To generalize the intended target to other relatable targets, this assay endpoint is annotated to the ligase intended target family, where the subfamily is C-N ligase.
A total of 1060 chemcials from the ToxCast library were tested in eight-point concentration-response experiments. Cell culture and cytotoxicity assays were conducted at Thermo Fisher Scientific's Custom Services facility (Madison, WI). A single lot of human HepaRG cells (Thermo Fisher Scientific, Frederick, MD) was used for the cell culture experiments. 96-well format collagen type I coated plates of human HepaRG cells were prepared using established methods. Briefly, cryopreserved HepaRG cells were thawed, plated at a density of approximately 100,000 cells/well in HepaRG Thaw, Plate, and General Purpose media (HPRG770, Thermo Fisher Scientific), and incubated for 48 hours. 0.5% DMSO was selected as vehicle control to balance the requisite need of DMSO in HepaRG cultures to maintain differentiation (for example, baseline metabolism, proportions of hepatocytes vs. cholangiocytes), while enabling further hepatic receptor pathway activation (for example, PXR and CAR) in response to chemical exposure. 48 hours after plating, the culture medium was replaced with HepaRG Serum-Free Incudtion Media. Cells were exposed to each test chemical in duplicate and maintained in CO2 incubators for another 48 hours. Chemical plates were thawed to room temperature and 200x concentrations of treatment groups were prepared. 8-point conentration-reponse curves were made with the highest exposure at 100 uM, followed by half-log dilutions, all in 0.5% DMSO. Each test plate contained variouse controls, induction positive controls (1mM phenobarbital), cytotoxicity positive controls ([…] aflatoxin B1), vehicle controls (0.5% DMSO), and total lysis controls (0.5% DMSO). Cell morphology images were taken using an Essen IncuCyte FLR automated microscope, with six 96-well plates imaged in about 24 minutes. Images were captured and exported and JPEG files. Spent culture media was transfered to black-well plates for the LDH assay, and remaining media was sorted at -80 C for later use. Cells were treated with RLT buffer and frozen until shipped for gene expression analysis. Total RNA was isolated from the cell suspension in 75 uL of Buffer RLT (Qiagen, Germantown, MD 20874) by Quintiles/Expression Analysis (Durham, NC) using a custom isolation procedure. Total RNA from each plate well was transferred to a preamplification plate. Fluidigm's 96.96 Dynamic ArrayTM (Fluidigm, Amsterdam, the Netherlands) technology was used for gene expression analyses by quantitative reverse transcription polymerase chain reaction (qRT-PCR, performed by Quintiles/Expression Analysis, Durham, NC)89. Standard TaqManTM Assays (Applied Biosystems/ThermoFisher Scientific, Foster City, CA) were used to assess the expression of 93 genes selected based on their selectivity and sensitivity to important hepatic receptors known to be modulated by environmental chemicals; importance in human hepatocyte functionality; and hepatotoxicity. […]

SMILES | outcome | AC50
O=[N+]([O-])c1ccc(O)cc1 | inactive | 
CCc1ccc(CCOc2ccc(CC3SC(=O)NC3=O)cc2)nc1 (stereo not given) |  | 14.2 µM (active)
CCCCCCCCCCCCN1CCCC1=O | inactive | 
c1ccc2c(c1)ccc1ccccc12 | inactive | 
CCC(=C(c1ccc(O)cc1)c1ccc(OCCN(C)C)cc1)c1ccccc1 | inactive | 
CCN(CC)CCNc1ccc(CNC=O)c2sc3ccc(OC)cc3c(=O)c12 |  | 50 µM (active)
NC(=O)N1C(=O)C(C(=O)c2cc(Cl)cs2)c2cc(F)c(Cl)cc21 (stereo not given) |  | 34.1 µM (active)
Nc1cccc2c(N)cccc12 | inactive | 
CCCCC(CC)COC(=O)CCCCC(=O)OCC(CC)CCCC (stereo not given) | inactive | 
CC(=O)NC1(c2cccc(F)c2)CCN(CC[C@@]2(c3ccc(Cl)c(Cl)c3)CN(c3ccccc3)C(=O)CO2)CC1 | inactive | 
CCCCOCCO | inactive | 
CC(C)(C)c1cccc(C(C)(C)C)c1O | inactive | 
CC(C)(C)c1cc(C(C)(C)C)c(O)c(C(C)(C)C)c1 | inactive | 
Cc1oc(-c2ccccc2)nc1CCOc1ccc(C[C@H](Nc2ccccc2C(=O)c2ccccc2)C(=O)O)cc1 |  | 64 µM (active)
O=C(OCCOCCOC(=O)c1ccccc1)c1ccccc1 | inactive | 
CCC(C)(C)C1CCC(O)CC1 (stereo not given) | inactive | 
CCCCCCCCC(=O)O | inactive | 
OC1CCCCC1 | inactive | 
CCc1nn(C2CCCCC2)c2cc(C3(C#N)CCC(C(=O)O)CC3)ccc12 (stereo not given) |  | 83.6 µM (active)
CCCCCCCC(=O)O | inactive | 

SMILES | outcome | AC50
CC[C@H](C)[C@@H](C(=O)O)n1sc2ccccc2c1=O | inactive | 
OCCC(F)(F)C(F)(F)C(F)(F)C(F)(F)C(F)(F)C(F)(F)C(F)(F)C(F)(F)F | inactive | 
CN(C)C=O | inactive | 
C=C(C)C(=O)OCCC(F)(F)C(F)(F)C(F)(F)C(F)(F)C(F)(F)C(F)(F)F | inactive | 
C#C[C@]1(O)CC[C@H]2[C@@H]3CCC4=CC(=O)CC[C@@H]4[C@H]3CC[C@@]21C | inactive | 
CC(C)(C)c1ccc(O)c(C(C)(C)C)c1 | inactive | 
CCCCCCCCCCCCc1ccccc1S(=O)(=O)O | inactive | 
COc1ccc([N+](=O)[O-])cc1N | inactive | 
ClC1=C(Cl)C(Cl)(Cl)C(Cl)=C1Cl | inactive | 
CCCOC(=O)c1ccc(O)cc1 | inactive | 
c1ccc2cc3c(ccc4ccccc43)cc2c1 | inactive | 
CC#C[C@]1(O)CC[C@H]2[C@@H]3CCC4=CC(=O)CCC4=C3[C@@H](c3ccc(N(C)C)cc3)C[C@@]21C |  | 28.4 µM (active)
O=c1c(-c2ccc(O)cc2)coc2cc(O)ccc12 | inactive | 
CC(C)CCCCCCOC(=O)CCCCC(=O)OCCCCCCC(C)C | inactive | 
CCCCCCCCOC(=O)CCCCCCCCC(=O)OCCCCCCCC | inactive | 
CC(C)(C)CC(C)(C)c1ccc(O)c(-n2nc3ccccc3n2)c1 | inactive | 
CN1CCC[C@H]1c1cccnc1 | inactive | 
CC(O)CO (stereo not given) | inactive | 
NC(=O)N(O)[C@@H]1C=C[C@H](Oc2cccc(Oc3ccc(F)cc3)c2)C1 | inactive | 
Cc1cc(CCN2CCN(c3nsc4ccccc34)CC2)cc2c1NC(=O)CC2(C)C | inactive | 
